Screening data deposited in PubChem by National Center for Advancing Translational Sciences (NCATS).
Shown are actives, neighbours in structure and some others; about 19% of the full set was active somewhere.
DT40 TDP1 no CPT: qHTS for Inhibitors of human tyrosyl-DNA phosphodiesterase 1 (TDP1): qHTS in cells in absence of CPT; 420,000 compounds, 15% hits; Potency, µM (top dose mostly 46.2 µM), inactives show top-dose activity change, negative = growth inhibition, most hits filed as inhibitors; DT40 Tdp1-/- hTDP1 cells, no CPT, ATP luminescence, 48 h; note: nearly all actives have a fitted effect of over 55% in size
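Camptothecin absent (DMSO only). Human TDP1-complemented DT40 knockout cells, 400 cells/well, 37 °C for minimum 48 hr; ATP measured via CellTiter-Glo, 30 min dark incubation, luminescence.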
VP16 counter: inhibits Gal4-VP16 luciferase reporter, ROR gamma counter-screen. Drosophila S2 Gal4-VP16 UAS-luciferase, luminescence, 20 h. Potency, µM (titrated, usually from 53.6 µM), without a hit: at the highest dose activity, negative = inhibition, hits mostly inhibitors. 310,000 compounds, 3.5% hits;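 note: Gal4-VP16 expression switched on by copper sulfate through the metallothionein promoter; nearly all actives have a fitted effect of over 50% in size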
RORg inh: inhibitors of mouse ROR gamma transcriptional activity; Drosophila S2 Gal4-RORgamma UAS-luciferase reporter, 20 h; 310,000 compounds, 5.4% hits; Potency, µM (highest dose often 53.6 µM), without a hit: at the top dose activity change, negative = inhibition, usual class: inhibitors; AID 2551; note: nearly all actives have a fitted effect of over 60% in size
Target sequence (P51450 whole entry, looked up, the tested form may be a part): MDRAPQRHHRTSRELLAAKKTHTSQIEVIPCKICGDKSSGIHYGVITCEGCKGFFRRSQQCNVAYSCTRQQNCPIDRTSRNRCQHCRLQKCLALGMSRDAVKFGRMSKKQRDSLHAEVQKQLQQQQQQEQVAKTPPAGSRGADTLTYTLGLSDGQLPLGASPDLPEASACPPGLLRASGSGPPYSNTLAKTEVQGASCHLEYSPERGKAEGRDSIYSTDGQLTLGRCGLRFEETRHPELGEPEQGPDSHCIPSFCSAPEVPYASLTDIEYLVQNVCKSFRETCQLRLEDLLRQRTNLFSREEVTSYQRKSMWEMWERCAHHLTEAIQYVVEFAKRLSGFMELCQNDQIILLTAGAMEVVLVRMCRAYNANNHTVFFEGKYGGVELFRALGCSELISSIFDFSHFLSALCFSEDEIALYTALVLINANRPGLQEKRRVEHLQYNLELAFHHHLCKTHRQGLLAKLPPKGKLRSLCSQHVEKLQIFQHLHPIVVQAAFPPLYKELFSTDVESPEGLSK
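Stably transfected Drosophila Schneider cells are the test system, with ROR gamma fused to Gal4 and luciferase under UAS control; luminescence is read after 20 hr of 700 uM copper sulfate induction at ambient temperature.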
TDP1 inh: TDP1 (human) enzyme inhibition. Q9NUW8. recombinant TDP1, AlphaScreen DNA substrate cleavage. Potency, µM (highest dose often 130 µM), without a hit: at the top dose activity change, negative = inhibition, actives largely listed as inhibitors. 350,000 compounds, 0.28% hits. AID 485290; note: nearly all actives have a fitted effect of over 40% in size
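Compounds were preincubated with Tdp1 (1 nM final) for 15 min at room temperature before substrate (15 nM final) started a 5 min reaction; beads (10 ug/ml final) were then added for 10 min before AlphaScreen detection.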
TDP1 cell CPT: DT40-hTDP1 cell growth loss with CPT; chicken DT40 Tdp1-/-;hTDP1 cells + 20 nM CPT, ATP luminescence, 48 h; Potency, µM (doses to about 46.2 µM), for inactives: at the highest dose activity change, negative = growth inhibition, actives largely listed as inhibitors; 420,000 compounds, 12% hits; AID 686979; note: nearly all actives have a fitted effect of over 55% in size
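Chicken DT40 Tdp1-/- cells stably complemented with human TDP1 were seeded at 400 cells/well in medium containing 20 nM camptothecin, exposed to pin-transferred compounds, and grown at 37 °C for at least 48 hr. Viability was read as ATP luminescence.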
Numbers without * were called inactive; ? = inconclusive; · = no result given; [ ] = dose if it differs, or a comment. Calls come from the whole dose curve; as a rule, active = well fitted curve in the direction sought with a large enough effect; inconclusive = small, poorly fitted or top-dose-only effect, or another doubt; inactive = no such curve, though single readings can be large; an effect the other way counts as inactive or inconclusive. % is set by controls: 0 for no effect and ±100 for the full control effect; potency is the fitted concentration of half-maximal effect.

SMILES	DT40 TDP1 no CPT	VP16 counter	RORg inh	TDP1 inh	TDP1 cell CPT
Cc1cc[n+](-c2[nH]c(=O)sc2/C=N/N=C(\[O-])c2ccncc2)cc1C	15%	-1%	-10%	-11%	-7%
COCn1c(=O)c2c(nc(SC3=NCCS3)n2Cc2ccccc2C)n(COC)c1=O	?	2%	-29%	10%	23µM*
CCNc1nc(NCC)n2c(SCC(=O)Nc3ccc(CC)cc3)nnc2n1	?	·	·	-7%	21µM*
CCN1CNC(=S)N(c2ccccc2C)C1	-6%	5%	-38%	-3%	4%
COc1ccccc1-c1cc2nc(-c3ccccc3)cc(N3CCN(C(=O)c4ccoc4)CC3)n2n1	5.2µM*	·	·	·	9.2µM*
COC(=O)[C@]1(CC(C)C)N[C@H](c2ccc(-c3ccc4c(c3)OCO4)cc2)[C@@H]2C(=O)N(C)C(=O)[C@@H]21	?	·	·	1%	?
C#CCNC(=O)C1=C[C@H](c2coc3ccccc3c2=O)C[C@H](OCc2ccc(CO)cc2)O1	?	4%	17%	4%	?
Cc1ccc(Nc2nc3ccccc3n3nnnc23)cc1	-26%	4%	2%	5%	-25%
CC1CN/C(=C\C(=O)c2ccc(Cl)cc2)C(=O)N1 (configuration not stated)	-21%	?	?	7%	-8%
O=C(O)c1cc(-c2ccc(/C=c3\sc4nc5ccc(Br)cc5n4c3=O)o2)ccc1Cl	·	-9%	-29%[1.91 µM]	·	·
Cc1ccccc1NS(=O)(=O)c1ccc(C(=O)N(C)CC(=O)Nc2ccccc2Br)cc1	-17%	·	·	2%	?
COc1ccc(-c2nn(-c3ccccc3)cc2C2NC(=O)NC(C)=C2C(=O)OC(C)C)cc1OC (configuration not stated)	2%	·	·	·	-3%
CC(c1ccncn1)N(C)Cc1nc(-c2ccc(C(F)(F)F)cc2)no1 (configuration not stated)	?	7.1µM*	3.2µM*	0%	18µM*
CCN(CC)CCn1c(=N)n(CC(=O)c2ccc(Br)s2)c2ccccc21	7.3µM*	0%	-5%	0%	5.8µM*
CSc1nc2[nH]c(=O)n(O)c(=O)c2n1Cc1ccccc1	18µM*	·	·	·	?
O=C(CCCN1C(=O)C(c2ccccc2)Oc2cccnc21)Nc1ccccc1C(F)(F)F (configuration not stated)	2%	·	·	-3%	-17%
COc1ccc(C2=Nn3c(nnc3-c3ccccc3OC)SC2)cc1OC	0.0058µM*	-16%	0%	6%	0.0052µM*
O=C(c1ccc(-c2cc3ccccc3oc2=O)cc1)N1CCN(c2ccc(Cl)cc2[N+](=O)[O-])CC1	?	-11%	75%	3%	?
O=c1/c(=C\c2cccn2-c2ccccc2)sc2nc3ccccc3n12	?	7%	9%	7%	?
O=C(CSc1nnc(C2CCCCC2)o1)Nc1ccccc1Cl	?	?	8%	6%	4%
Cc1ccc(C2Nc3ccccc3-n3c(-c4ccccc4)c4c(=O)n(C)c(=O)n(C)c4c32)cc1 (configuration not stated)	?	·	·	14%	?
CCOC(=O)c1c(-c2ccccc2)csc1NC(=O)CSc1nncs1	16µM*	?	28%	5%	23µM*
COCCn1c(C)cc(C2=NNC(=Nc3ccccc3F)SC2)c1C	?	?	0.79µM*	8%	?
Cc1ccc(Cl)cc1N1CCN(C(=O)c2cc3c(=O)n(C)c4ccccc4c3n2C)CC1	16µM*	-3%	-1%	2%	18µM*
Cc1nnc(NC(=O)c2ccc(N3CCCC3=O)cc2)s1	-10%	·	·	-1%	?
SMILES	DT40 TDP1 no CPT	VP16 counter	RORg inh	TDP1 inh	TDP1 cell CPT
COCCN1C(=O)N[C@@H](c2cccc(C(F)(F)F)c2)[C@H](C(=O)OC)[C@H]1C	-15%	·	·	7%[21 µM]	-15%
CCCn1c(=O)c(C(=O)NCc2ccccc2OC)c(O)c2ccccc21	-27%	2%	-12%	·	?
Cc1cc(C)n(-c2nc(Nc3ccccc3C)nc(-n3nc(C)cc3C)n2)n1	·	10µM*	2.8µM*	10%	·
Cc1ccc(N2C(=O)c3ccccc3NC2(C(=O)O)c2ccccc2)cc1Cl (configuration not stated)	10%	19%	1%	·	-2%
O=C1C2C3C=CC(C4CC34)C2C(=O)N1/N=C/c1ccc(-c2ccc(F)cc2[N+](=O)[O-])o1 (configuration not stated)	23µM*	12%	?	7%	?
CCOc1ccc(NC(=O)c2cc(S(=O)(=O)N3CCOCC3)ccc2F)cc1	?	·	·	5%	-5%
O=S(=O)(NCC(c1cccs1)S(=O)(=O)c1ccccc1)c1ccc(F)cc1 (configuration not stated)	2.3µM*	·	·	5%	1.6µM*
Brc1cc(Br)c2nc3c(cc2c1)CCC3	0%	-2%	-29%	·	-2%
C/C=C/c1cccc(-c2nc(C(=O)N3CCOCC3)cc3c2[C@@H](CCO)N(C(=O)NC(C)C)C3)c1	-12%	·	·	·	-10%
COc1ccc(Cl)cc1C(=O)Nn1c(C)nc2ccccc2c1=O	?	-7%	5%	1%	?
Cc1cccc(C2=NN(c3ccccc3)[C@H](CO)[C@H]2c2ccc(F)cc2)c1	?	1%	25%	-16%[56.1 µM]	?
CCc1nc2ccc(C(=O)NCCNC(C)=O)cn2c1N(C)Cc1ccc(OC)cc1	-10%	·	·	·	-7%
N#C/C(=C(/O)COc1ccc(Br)cc1)c1nnc2n1CCCCC2	9%	?	-21%	4%	-5%
CCCCN(CCCC)C(=O)C1CCN(S(=O)(=O)c2cccc3nsnc23)CC1	26µM*	·	·	5%	16µM*
CC(C)(C)NC[C@H](O)COc1ccccc1C1CCCC1	10µM*	·	·	·	13µM*
O=C(CCC1N=C2c3ccccc3N=C(SCC(=O)NCCc3ccccc3)N2C1=O)NCc1ccc(F)cc1 (configuration not stated)	?	·	·	6%	?
CC1(C)O[C@H]2CC(=O)OC[C@]23[C@H]2CC[C@@]4(C)[C@H](c5ccoc5)OC(=O)[C@H]5O[C@]54[C@]2(C)C(=O)C[C@@H]13	17%	·	·	·	-29%
CC[C@]1(O)C[C@@H]2CN(CCc3c([nH]c4ccccc34)[C@](C(=O)OC)(c3cc4c(cc3OC)N(C)[C@H]3[C@](O)(C(=O)OC)[C@@H](C(=O)OC)[C@@]5(CC)C=CCN6CC[C@@]43[C@@H]65)C2)C1	0.11µM*	?	45%	-2%[56.1 µM]	0.084µM*
COc1ccccc1NC(=O)CSc1nnc(Cc2ccccc2)o1	0%	-5%	-15%	-1%	-11%
Cc1ccc(CNC(=O)c2ccc3c(O)c(S(=O)(=O)c4ccccc4)c(=O)[nH]c3c2)cc1	-5%	·	·	0%	-2%
C[C@H]1CCC[C@@]2(O[C@@H](CCO)C[C@H](O)[C@H]2O)O1	6%	·	·	·	2%
Cc1ccccc1NC(=S)NCc1ccco1	-6%	?	13µM*	1%	-1%
O=C(COC(=O)/C=C/c1ccccc1)Nc1cc(C(F)(F)F)ccc1N1CCOCC1	11%	-8%	-7%	0%	-1%
Cc1ccc(NC(=O)CSc2ccccc2NC(=O)c2ccccc2)cc1Cl	13µM*	-24%	42%	-3%	15µM*
COc1ccc(C(=O)CSc2nnc(CN3CCCCC3)n2-c2ccc(F)cc2)cc1OC	?	12%	11%[10 µM]	1%	-15%
